From PubChem
Most compounds without a hit are left out; they make up all but 9% or so of the library.
BAZ2B block = blocks human BAZ2B; AlphaScreen BAZ2B-H3K14Ac peptide displacement; Potency, µM (doses to about 114 µM), usual class: inhibitors; 360,000 tested, 4.4% active; AID 504333; also: nearly all actives have a fitted effect of over 60% in size
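Compounds, titrated to a top concentration of 110 uM, were incubated 30 min at room temperature with preformed BAZ2B/acetyl-K14 H3 peptide complex (50 nM each). Proximity signal was measured by AlphaScreen after 20 min with beads.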
PLK1 PBD block = PLK1 (human) polo-box domain binding inhibition | P53350 | Plk1 PBD binding of FITC phosphopeptide, fluorescence polarization | Potency, µM, usual class: inhibitors | 360,000 tested, 2.8% active; also: series mostly up to about 57 µM; nearly all actives have a fitted effect of over 65% in size
JMJD2A Tudor = blocks the human JMJD2A Tudor domain; AlphaScreen JMJD2A-Tudor / H3K4me3 peptide binding; O75164; 390,000 tested, 4.4% active; Potency, µM (top dose mostly 114 µM), actives largely listed as inhibitors; also: nearly all actives have a fitted effect of over 50% in size
ALOX12 inh = ALOX12 (human) lipoxygenase inhibition | P18054 | purified 12hLO, xylenol orange hydroperoxide absorbance | Potency, µM (doses to about 108 µM), usual class: inhibitors | 580,000 tested, 1.1% active
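Purified human 12hLO (150 nM final) in 25 mM Hepes, 0.01% Triton X-100, pH 7.0 was preincubated 15 min at room temperature with compound. Then 40 uM arachidonic acid was added, 30 min. Hydroperoxide was read by Fe-XO absorbance ratio 573/405 nm.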
G9a block = G9a (human) methyltransferase inhibition; Q96KQ7; G9a H3K9 monomethylation, AlphaScreen, 2 h; Potency, µM (doses to about 102 µM), usual class: inhibitors; 350,000 tested, 8.8% active; AID 504332; also: nearly all actives have a fitted effect of over 75% in size
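Compounds were preincubated with 20 nM G9a for 15 min, after which biotinylated H3K9 peptide (500 nM) and SAM (20 uM) started a 2 h room-temperature reaction. Monomethylated product was quantified by antibody-based AlphaScreen chemiluminescence.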
HP1b binding inh = HP1-beta chromodomain-methylated histone interaction inhibition; AID 540317; 390,000 tested, 0.56% active; AlphaScreen HP1-beta / biotin-H3K9me3 peptide binding; P83916; Potency, µM (series often up to 114 µM), usual class: inhibitors; also: nearly all actives have a fitted effect of over 70% in size
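Compound inhibition of the preformed complex between 50 nM HP1-beta and 50 nM biotinylated H3K9me3 peptide was read by AlphaScreen. Buffer was PBS pH 7.4 with 0.01% Tween-20. Incubations ran 30 min at room temperature, with 10 ug/mL donor/acceptor beads.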
Of the large screens only hits and unclear results are named; the others gave an inactive call; ! = not active in a repeat. Calls follow the shape of the dose curve; as a rule, active = well fitted curve in the direction sought with a large enough effect; inconclusive = small, poorly fitted or top-dose-only effect, or another doubt; inactive = no such curve, though single readings can be large; an effect the other way counts as inactive or inconclusive.

CCC(Sc1nc(C)cc(=O)[nH]1)C(=O)Nc1ccc(Cl)cn1 (centres undefined)	none
CC(OC(=O)CC1CCCCC1)C(=O)Nc1ccc(S(N)(=O)=O)cc1 (centres undefined)	none
Cc1cc(C)cc(-n2ncc3c2CCCC3NC(=O)CN2CCCC2=O)c1 (centres undefined)	PLK1 PBD block 30µM, JMJD2A Tudor inconclusive
O=C(Nc1ccc(N2CCOCC2)cc1)c1cccc(S(=O)(=O)N2CCC(Cc3ccccc3)CC2)c1	none
O=C(CCC1CCN(S(=O)(=O)c2ccccc2)CC1)NCc1ccc(F)cc1	none (no result: BAZ2B block, PLK1 PBD block, JMJD2A Tudor, G9a block, HP1b binding inh)
COc1ccc(-c2csc(NC(=O)c3ccco3)n2)cc1	BAZ2B block inconclusive, G9a block 14µM
O=S(=O)(c1ccccc1)c1nc(-c2cccs2)oc1N1CCCCC1	BAZ2B block 35.5µM, G9a block inconclusive (no result: PLK1 PBD block)
C=CCS(=O)(=O)c1ccc2ccccc2c1	none (no result: BAZ2B block, PLK1 PBD block, JMJD2A Tudor, G9a block, HP1b binding inh)
O=S(=O)(c1ccccc1)c1nc(-c2cccs2)oc1N1CCOCC1	none (no result: BAZ2B block, PLK1 PBD block, JMJD2A Tudor, G9a block, HP1b binding inh)
Cc1[nH]c(-c2ccccn2)nc(=S)c1Cl	PLK1 PBD block 30µM, ALOX12 inh inconclusive
COc1cc(/C=C/C(=O)Nc2cc(S(=O)(=O)N3CCOCC3)ccc2N2CCCC2)cc(OC)c1OC	PLK1 PBD block 6.7µM, G9a block 10µM, HP1b binding inh inconclusive
Cc1c(N2C(=O)/C(=C/c3cccc4ccccc34)SC2=S)c(=O)n(-c2ccccc2)n1C	JMJD2A Tudor inconclusive, HP1b binding inh inconclusive (no result: BAZ2B block, G9a block)
Cc1cc(Cl)ccc1NS(=O)(=O)c1cc2[nH]c(=O)c(=O)[nH]c2cc1C	ALOX12 inh inconclusive (no result: PLK1 PBD block)
CN1C(=O)C2(CCN(C(=O)CCn3ccc(=O)[nH]c3=O)CC2)c2ccccc21	none (no result: BAZ2B block, PLK1 PBD block, JMJD2A Tudor, G9a block, HP1b binding inh)
Cc1cccc(C(=O)N2[C@@H](C(C)C)COc3cc(Br)ccc3S2(=O)=O)c1	PLK1 PBD block 21µM (no result: BAZ2B block, G9a block)
Cc1ccsc1CN(C)C(=O)CCc1nnc(COc2ccccc2)o1	none
BrC(=C\c1ccccc1)/C=N/N1CCN(c2ccccc2)CC1	BAZ2B block inconclusive, ALOX12 inh inconclusive, G9a block 20µM
Cc1ccc(NC(=O)CCCN2C(=S)NC(C)(C)CC2C)cc1 (centres undefined)	none
Cc1csc(=Nc2ccccc2)n1Cc1ccco1	BAZ2B block 63µM, PLK1 PBD block inconclusive, JMJD2A Tudor 45µM, ALOX12 inh inconclusive, G9a block 40µM, HP1b binding inh inconclusive
CC(=O)Oc1ccc(Cl)cc1/C=C/c1ccc2ccccc2n1	none
COc1ccc(NC(=O)CN2CCN(CC(=O)Nc3ccccc3F)CC2)cc1OC	G9a block 44.7µM!
O=C(c1cc2nc(-c3ccco3)cc(C(F)(F)F)n2n1)N1CCN(c2ccccc2)CC1	BAZ2B block inconclusive, G9a block 45µM
Cc1ccc(S(=O)(=O)N2CCN(CCOc3c(Cl)cccc3Cl)CC2)cc1C	none
O=c1[nH]c(=O)n(Cc2ccccc2)c2nc(-c3ccc(Oc4ccc(F)cc4)c([N+](=O)[O-])c3)n(CCO)c12	BAZ2B block inconclusive, JMJD2A Tudor inconclusive, G9a block inconclusive
COc1cc(CCC(=O)OCC(=O)Nc2ccccc2OC(F)F)cc(OC)c1OC	none
CCOC(=O)c1[nH]c2ccc(OC)cc2c1NC(=O)c1ccc(OC)c(OC)c1	G9a block 50µM
CCOC(=O)CCc1c(C)c2ccc(OCC(=O)C(C)(C)C)c(C)c2oc1=O	none (no result: BAZ2B block, PLK1 PBD block, JMJD2A Tudor, G9a block, HP1b binding inh)
Cc1ccc(N/C=C2\C(=O)C3(C)CCC2C3(C)C)cc1C (centres undefined)	G9a block inconclusive
O=[N+]([O-])c1cccnc1NCCc1c[nH]c2ccccc12	none
Cc1cc(C)c2nc(N(CCCN(C)C)C(=O)c3ccc4c(c3)OCCO4)sc2c1	JMJD2A Tudor inconclusive, ALOX12 inh inconclusive, G9a block 50µM
CCN1/C(=C/c2cc[n+](C)cc2)C=Cc2cc(C)ccc21	BAZ2B block inconclusive, JMJD2A Tudor inconclusive, ALOX12 inh inconclusive, G9a block 2.2µM, HP1b binding inh inconclusive
Cc1ccc(Nc2nc(NCc3ccc4c(c3)OCO4)nc3nccnc23)c(C)c1	none (no result: BAZ2B block, PLK1 PBD block, JMJD2A Tudor, G9a block, HP1b binding inh)
CN(CCCN1CCOCC1)C(=O)c1cc(COc2cccc(C(F)(F)F)c2)on1	none (no result: G9a block)
O=C(O)c1ccc(CNC(=O)c2ccc(S(=O)(=O)N3CCCCC3)cc2)cc1	none
O=C(O)CN1C(=O)/C(=C\c2cc(Br)ccc2OCc2ccccc2F)SC1=S	BAZ2B block 56µM, PLK1 PBD block 19µM, JMJD2A Tudor 50µM, ALOX12 inh inconclusive, G9a block 40µM
Cn1c(=O)[nH]c(=O)c2c1nc(N1CCCCC1)n2CCCSc1nc2ccccc2s1	none
Fc1ccc(-n2cc(-c3ccccc3)c3c(NN4CCOCC4)ncnc32)cc1	BAZ2B block inconclusive, JMJD2A Tudor inconclusive, HP1b binding inh inconclusive
CC1CCCN(C(=O)C2CCN(CCCc3ccccc3)CC2)C1 (centres undefined)	BAZ2B block inconclusive, JMJD2A Tudor 3.5µM, ALOX12 inh inconclusive, G9a block 16µM, HP1b binding inh inconclusive
COc1ccc(-c2cc(-c3cccc(OC)c3OC)cn3cncc23)cc1	ALOX12 inh 70.8µM (no result: BAZ2B block, PLK1 PBD block, JMJD2A Tudor, G9a block, HP1b binding inh)
COc1ccc(N2CCN(C(=O)c3ccccc3Br)CC2)c([N+](=O)[O-])c1	JMJD2A Tudor inconclusive, G9a block 56.2µM
Cc1ccc(NC2=CC(=O)CC(c3ccc(Cl)cc3)C2)cc1 (centres undefined)	none
CCN(CC)C(=O)Cn1cnc2ccccc2c1=O	G9a block 20µM
CC[C@@]1(C(=O)OC)N[C@H](CN(C)C(=O)COC)[C@@H]2C(=O)N(C)C(=O)[C@@H]21	ALOX12 inh 5µM (no result: BAZ2B block, G9a block)
CC(=O)Nc1ccc(S(=O)(=O)NCCc2c[nH]c3ccc(C)cc23)cc1	none (no result: G9a block)
N/C(=N\OC(=O)C12CC3CC(CC(C3)C1)C2)c1ccccc1	none
Nc1cc(Cl)nc(N/N=C/c2c(O)ccc3ccccc23)n1	none
O=C1SC(SC(=Nc2ccccc2)Nc2ccccc2)C(=O)N1c1ccccc1 (centres undefined)	BAZ2B block inconclusive, PLK1 PBD block 6.7µM, JMJD2A Tudor inconclusive, G9a block 45µM, HP1b binding inh inconclusive
C/C(=N\OCc1nc2ccccc2c(=O)n1/N=C/c1cc([N+](=O)[O-])ccc1O)c1ccccc1	G9a block 40µM
C=CCn1c(-c2ccc(Cl)cc2)c[nH]c1=S	JMJD2A Tudor 25µM, ALOX12 inh inconclusive, G9a block 1.4µM
Cc1ccccc1NC(=O)c1nc[nH]c1C(=O)NCc1ccccc1	none
O=c1cc(-c2ccccc2)ss1	PLK1 PBD block 12µM, ALOX12 inh inconclusive, HP1b binding inh inconclusive (no result: BAZ2B block, G9a block)
O=C(CSc1ccc(Cl)cc1)NC(=O)NCc1ccco1	BAZ2B block inconclusive, PLK1 PBD block 3µM
